# Biological target: Shiga toxin 2 (Escherichia coli O157:H7) (UniProt P09385+P09386)
# Test: E. coli 0.157:H7 Shiga Toxin SOP - stx2 screening assay
# Format: functional
# Set-up: scale not given: direction of the effect not stated beside the values
# Settings: 30 µM
row,SMILES,Percent Effect
1,Cc1nc(C2CCN(C(=O)CO)CC2)cc(N2CCOCC2)n1,17.7%
2,O=C1CO[C@@H]2CN(S(=O)(=O)c3ccccc3)C[C@H]2N1CC1CC1,-3.47%
3,CCN1CCN(C(=O)c2ccn(C)c(=O)c2)CC1,-14.7%
4,CC(C)N1CCO[C@H]2CN(C(=O)c3ccc(N(C)C)cc3)C[C@H]21,-4.13%
5,O=C(c1cnoc1)N1CCC[C@]2(C[C@H](Oc3ncccc3F)CO2)C1,-8.52%
6,CNC(=O)CS(=O)(=O)Cc1cc(Cl)c2c(c1)OCCCO2,0.921%
7,COc1cc2cc(C(=O)N[C@@H](C)C(=O)O)n(C)c2c(OC)c1OC,-30.8%
8,O=C(c1ccccn1)N1C[C@@H]2CC[C@H](C1)N(C(=O)CCc1cccs1)C2,-22%
9,Cn1cnc2c1CCN(CCCc1ccccc1)C2,1.04%
10,Cc1nc(CN(C)C2CCN(CC(=O)N3CCOCC3)C2)no1 (stereo not given),11.2%
11,CC(C)Cc1cc(C(=O)NCc2nnc[nH]2)[nH]n1,2.04%
12,CCn1nc(C)c2nnn(CC(=O)Nc3c(C)cccc3C)c(=O)c21,-11.8%
13,Cc1nc(-c2ccccc2F)sc1C(=O)N1CCN(C)CC1,-0.463%
14,CN(C)Cc1nnc(C2CCN(c3nccc(N)n3)CC2)n1C1CC1,-41.2%
15,Cc1cnc(CN(C)C2CCN(CCc3cnn(C)c3)C2)o1 (stereo not given),9.7%
16,COc1ccccc1OCC(=O)NS(=O)(=O)c1ccccc1Br,-14.2%
17,CCc1ccccc1-n1nnc(C(=O)O)c1-c1ccccn1,-3.21%
18,CCn1nnc2cc(C(=O)N3CCCC3Cn3cc(C)cn3)ccc21 (stereo not given),0.821%
19,Cc1nc(CC(=O)N2CCC[C@H]2c2nc(C(C)C)no2)cs1,4.58%
20,COc1c(CNCc2ccc(N(C)C)nc2)c(C(C)C)nn1C,14%

row,SMILES,Percent Effect
1,CC(C)c1cc(C(=O)NCCN2CCCS2(=O)=O)n[nH]1,-14.6%
2,CCc1nc(CN(C)C2CCN(CCn3cc(C#N)cn3)C2)no1 (stereo not given),9.46%
3,Cc1cc(OCC(=O)NC(C)c2ccc(N3CCOCC3)cc2)no1 (stereo not given),-21.7%
4,NC(=O)COc1cccc(C(=O)Nc2cnc3n2CCCC3)c1,-2.86%
5,Cc1nc(CN(C)C2CCN(CCCOc3ccccc3)C2)no1 (stereo not given),-39.6%
6,CC1(C)CN(C(=O)NCCc2ccn(-c3ccccc3)n2)CCO1,16.6%
7,O=C(Cc1ccccc1F)N1CCN(C(=O)c2cccc(F)c2)CC1,-39.5%
8,c1ccc(-c2noc3c2CN(CC2CC2)CC3)cc1,-9.68%
9,Cc1noc2ncc(C(=O)N3CCCC3c3ccncc3)cc12 (stereo not given),-37.9%
10,Cc1ccc(C(=O)N2CCC3(CC2)CCN(CCN(C)C)C3=O)cn1,-1.78%
11,Cc1noc2ncc(C(=O)N3CCCC3c3cnn(C)c3)cc12 (stereo not given),-3.42%
12,Cc1nc[nH]c1CN1C[C@@H]2CC[C@H](C1)N(C(=O)CCNS(C)(=O)=O)C2,-0.862%
13,Cc1cccn2c(=O)cc(OC(=O)c3ccccc3)nc12,-13.3%
14,CC(C(=O)NCc1ccnc(N(C)C)c1)n1cncn1 (stereo not given),-9.74%
15,CN(C)S(=O)(=O)N1CC[C@]2(C[C@H](Oc3ncccc3F)CO2)C1,2.42%
16,Cc1nc(C)c(C(=O)N2CCCC2c2nnc3n2CCCCC3)s1 (stereo not given),-17.2%
17,CN1CCCN(C(=O)NCc2csc(Br)c2)CC1,14.5%
18,CCOC(=O)CCC(=O)NC(C)c1ccc(NC(=O)CC)cc1 (stereo not given),-0.224%
19,CCC1c2ccsc2CCN1C(=O)NCc1cc[nH]n1 (stereo not given),-35%
20,Cn1ccnc1CN1CCC2(CC(=O)N(c3cccc(F)c3)C2)C1 (stereo not given),-33.1%

# From ChEMBL document CHEMBL3988442, “University of Dundee, Small-Polar-MMV Screening Library” (2021)
